Measured values from the supplement of paper PMC3334620.
Over roughly 33,000 sequences, “E-score (-0.5 to 0.5)” has its median near -0.054; the highest 2% begin near 0.39. The sample holds the highest values, similar sequences and a random draw of the others, so the mix is not that of the screen.

Each sequence was assayed against Ylr278c (UniProt Q05854) (assay: PBM E-score (8-mer binding enrichment) (E-score (-0.5 to 0.5)); higher = stronger / more preferred TF binding). Details: protein concentration: 200 nM; construct: GST-DNA-binding domain.
Sequence of UniProt Q05854 (Q05854 whole entry, the tested form may be a part): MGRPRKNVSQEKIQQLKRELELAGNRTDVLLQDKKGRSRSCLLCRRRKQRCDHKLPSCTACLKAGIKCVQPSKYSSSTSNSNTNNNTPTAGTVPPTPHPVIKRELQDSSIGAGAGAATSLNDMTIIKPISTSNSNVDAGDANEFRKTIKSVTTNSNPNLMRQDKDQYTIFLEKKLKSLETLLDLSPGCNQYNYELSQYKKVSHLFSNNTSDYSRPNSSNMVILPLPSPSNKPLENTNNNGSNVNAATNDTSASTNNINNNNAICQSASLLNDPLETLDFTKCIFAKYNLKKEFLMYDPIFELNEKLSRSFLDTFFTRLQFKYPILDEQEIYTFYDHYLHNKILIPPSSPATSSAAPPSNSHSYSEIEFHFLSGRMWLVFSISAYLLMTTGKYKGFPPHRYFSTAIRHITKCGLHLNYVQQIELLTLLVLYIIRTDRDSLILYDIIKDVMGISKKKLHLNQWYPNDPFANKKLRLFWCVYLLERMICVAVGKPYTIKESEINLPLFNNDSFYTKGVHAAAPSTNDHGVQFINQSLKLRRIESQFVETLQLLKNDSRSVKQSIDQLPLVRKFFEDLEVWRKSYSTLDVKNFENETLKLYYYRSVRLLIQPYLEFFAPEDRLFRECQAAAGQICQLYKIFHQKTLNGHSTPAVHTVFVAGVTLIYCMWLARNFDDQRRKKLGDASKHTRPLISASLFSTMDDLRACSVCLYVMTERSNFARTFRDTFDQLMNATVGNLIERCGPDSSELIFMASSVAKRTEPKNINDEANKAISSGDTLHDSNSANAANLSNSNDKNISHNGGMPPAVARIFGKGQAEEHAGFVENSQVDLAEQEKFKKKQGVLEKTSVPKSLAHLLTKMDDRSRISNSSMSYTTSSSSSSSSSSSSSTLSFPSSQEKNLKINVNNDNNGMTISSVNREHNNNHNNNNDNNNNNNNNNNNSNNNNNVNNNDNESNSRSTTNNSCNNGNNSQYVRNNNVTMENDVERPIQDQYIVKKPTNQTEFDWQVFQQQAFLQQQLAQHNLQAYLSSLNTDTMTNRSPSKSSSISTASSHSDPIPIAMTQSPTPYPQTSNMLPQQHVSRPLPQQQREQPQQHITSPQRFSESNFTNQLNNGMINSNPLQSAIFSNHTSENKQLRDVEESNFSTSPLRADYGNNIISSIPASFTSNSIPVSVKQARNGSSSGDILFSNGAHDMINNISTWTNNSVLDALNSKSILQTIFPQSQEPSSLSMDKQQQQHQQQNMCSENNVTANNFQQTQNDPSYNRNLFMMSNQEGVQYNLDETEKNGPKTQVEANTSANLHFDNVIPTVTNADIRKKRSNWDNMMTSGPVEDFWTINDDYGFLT
Experimental: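 Universal 'all 10-mer' protein binding microarrays (Agilent AMADID 015681) probed with GST-tagged S. cerevisiae TFs (full-length or DBD) made by in vitro transcription/translation (PURExpress), about 100-200 nM. Bound TF was detected with fluorescent anti-GST. Each ungapped 8-mer (which stands for itself and its reverse complement) is scored by the PBM enrichment score (E-score), a modified Wilcoxon-Mann-Whitney statistic from -0.5 to +0.5, computed with the Universal PBM Analysis Suite. Scale: above 0.35 generally sequence-specific binding.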

| Sequence | PBM E-score |
| --- | --- |
| CTCTCGAA | -0.33 |
| CTCTGACC | -0.148 |
| AATTCTGT | -0.0602 |
| AGCCCGGA | 0.448 |
| CCGCGGCG | 0.364 |
| GACCCCGA | 0.336 |
| CAAGATTG | -0.151 |
| GGAGCTCC | 0.348 |
| AGCCGTAT | -0.0908 |
| ACTCCAAA | -0.118 |
| CATTTGAG | -0.0532 |
| GTCCGGCA | 0.41 |
| CATCCCGA | 0.262 |
| GAATCGGA | 0.409 |
| CTGGCGGA | 0.183 |
| AACACCGG | 0.411 |
| GGACTGAA | -0.00012 |
| GACCGGAC | 0.383 |
| CCGTCGGA | 0.415 |
| ATCGGAAG | 0.332 |
| CACTTCAC | -0.0647 |
| ATTGGCCC | -0.211 |
| TTCAGGAA | -0.0794 |
| CAGTAGCG | 0.0152 |
| CTGCAACC | -0.27 |

| Sequence | PBM E-score |
| --- | --- |
| AATCCGCT | 0.269 |
| ATGCACAC | -0.153 |
| ATTTCGTA | -0.062 |
| GCCGCCGA | 0.338 |
| ATATTCCC | 0.277 |
| GGCTCCCA | -0.145 |
| ATGGCCAT | 0.0373 |
| CACTCCAA | 0.031 |
| CGGAGCCA | 0.402 |
| GTCCCTAA | -0.0663 |
| GGGTCCGA | 0.366 |
| GTTCGGGA | 0.277 |
| CGCGCAAG | 0.0504 |
| ATGAGCCC | -0.138 |
| ATGTCGGC | 0.0736 |
| CTGATTTC | -0.0243 |
| CGGCCTTA | 0.352 |
| AATTTCTC | 0.121 |
| AGAGTTGG | -0.115 |
| AACTCGGT | 0.00153 |
| CTGAATTC | -0.0397 |
| GCTAAGAA | -0.0627 |
| AGGCGTAT | -0.308 |
| GACGGAGA | 0.453 |
| ACTCGGAT | 0.251 |

| Sequence | PBM E-score |
| --- | --- |
| GAGCAAAC | 0.0239 |
| GTGGCGGA | 0.35 |
| ATTCCGGC | 0.463 |
| CTGAGTTC | 0.0225 |
| AACGGTCT | -0.0855 |
| CGAAGGCA | -0.0856 |
| AACACAAT | -0.152 |
| GCGTATAC | -0.00732 |
| CACCGGCA | 0.328 |
| AAAAGAGA | -0.223 |
| GAACCAGC | -0.126 |
| CCCCGGAC | 0.388 |
| CATTGTCC | 0.314 |
| CGGGCGGC | 0.31 |
| CAGCGGAA | 0.359 |
| CATCGGCA | 0.284 |
| GGACGGAA | 0.337 |
| CTGTCGGA | 0.404 |
| ACACGGAA | 0.288 |
| CGCGGAGA | 0.428 |
| GAGAGTTA | -0.158 |
| CTCCGGAA | 0.479 |
| GGTTTCAC | 0.0826 |
| CGAGCTGC | -0.00491 |
| CTCCGGCA | 0.469 |

| Sequence | PBM E-score |
| --- | --- |
| GTAAATGA | 0.024 |
| AAGCCTCC | 0.0849 |
| AAGCCCGG | 0.416 |
| AATAATAT | 0.23 |
| ATTTTCCA | 0.0304 |
| ACCCGGAC | 0.396 |
| AAAGCCGG | 0.391 |
| TCCTCCAA | -0.245 |
| ATACTTGA | -0.345 |
| CCGGATTA | 0.455 |
| CGGACCCC | 0.365 |
| ATAGATGG | -0.132 |
| CGAATCCA | -0.0549 |
| CCGCACAC | 0.0213 |
| CCCTCTAG | -0.311 |
| ATCAGGAA | -0.0943 |
| CCGTTGAG | 0.0643 |
| CATAGCCA | -0.115 |
| TAGTCCCA | -0.284 |
| AACGGAAG | 0.0937 |
| TACGGCAA | 0.129 |
| AATTCCGG | 0.48 |
| AGGAGTGC | -0.139 |
| AACACCGC | 0.27 |
| AGCTAAGC | -0.164 |

| Sequence | PBM E-score |
| --- | --- |
| CATCTCCG | 0.463 |
| ACTCCTAG | -0.114 |
| GCCGGCGA | 0.385 |
| GAGCCGCA | 0.0873 |
| AGGAGCTC | -0.122 |
| ATTATCCA | -0.155 |
| GCTTGGCA | -0.34 |
| ACGGACTC | 0.304 |
| AAGCTCCT | -0.0423 |
| AATACCGC | 0.268 |
| ACCGAACA | 0.0403 |
| CACCAAAC | -0.119 |
| CCTCCAAG | -0.202 |
| GTCGGGCA | 0.0838 |
| CCGGAAGG | 0.387 |
| GGGTCGCA | 0.139 |
| CTCCCGGA | 0.398 |
| AACCCGGG | 0.319 |
| CTGAAAAG | -0.131 |
| CGTATCTC | 0.148 |
| AATGCGGA | 0.396 |
| ACGTCGGA | 0.385 |
| ATCCGGAG | 0.486 |
| AACCCGAT | 0.29 |
| GGGGAATA | 0.141 |

| Sequence | PBM E-score |
| --- | --- |
| GTCCCGCA | 0.163 |
| AAATCGGT | 0.148 |
| ACACTAAC | 0.0293 |
| GGAGGTTA | 0.101 |
| ACTTCAGG | -0.0351 |
| CACTCCTC | 0.0388 |
| TAGTCGGA | 0.414 |
| ACCCGGGG | 0.246 |
| CTTTGCCC | -0.139 |
| AGCGAAGG | -0.0577 |
| GACTCCGA | 0.467 |
| CAGCTATG | -0.344 |
| CACTTGCC | 0.0403 |
| TACGAGTA | -0.0577 |
| CTTACAGA | -0.0798 |
| CGGAGCCG | 0.427 |
| ATACCGGG | 0.334 |
| AGGGTTAG | -0.249 |
| ACGGACAA | 0.355 |
| CCTCGGAA | 0.39 |
| AAATGGTT | -0.0331 |
| CAATCGGA | 0.425 |
| ACCTAACC | 0.0688 |
| ATCAAAAA | 0.0906 |
| CCGGATAC | 0.384 |

| Sequence | PBM E-score |
| --- | --- |
| GCCATCGC | -0.0776 |
| CCGGGATC | 0.411 |
| ACATCAAC | 0.05 |
| AGATCGCC | -0.00696 |
| AGACTCCC | -0.167 |
| AAAATCCC | 0.263 |
| ATCCGATG | 0.323 |
| AACTGCGA | 0.148 |
| AGAGATGC | -0.0846 |
| ACCCCGGC | 0.355 |
| CTCGGAGC | 0.431 |
| TCGGACGA | 0.271 |
| AATCGGCC | 0.24 |
| CATCCCAC | -0.135 |
| CTGACATC | -0.0317 |
| CCGCGCCA | 0.182 |
| TAATCGGA | 0.417 |
| TCCGGTAA | 0.44 |
| ATTCCGTG | 0.361 |
| TCTGCTCA | -0.298 |
| ATCAGAGA | -0.213 |
| ACCTCCGT | 0.383 |
| ATTTCGGC | 0.275 |
| CCCCCGGC | 0.254 |
